{
  "source": "PubChem BioAssay (NCATS)",
  "note": "Unmarked numbers belong to inactive results. Where a call stands in place of a potency, no number is given. Active and inactive are the calls of the source. Calls come from the whole dose curve; as a rule, active = well fitted inhibition curve with a large enough effect; inconclusive = small, poorly fitted or top-dose-only effect; inactive = flat fitted curve, though single readings scatter.",
  "data": [
    {"molecular_target": "Luciferin 4-monooxygenase (Photinus pyralis) (UniProt P08659)", "experiment": "Primary firefly luciferase (FLuc) qHTS assay for identification of artifact compounds. (AID 1845220); note: nearly all actives have a fitted effect of over 60% in size", "details": "purified firefly luciferase, luminescence, 5 min; series mostly up to 54.1 µM; activity change, negative = inhibition: at the top concentration", "excerpt": "PI: Alexander Tropsha Ph.D.\nUNC Eshelman School of Pharmacy\nUniversity of North Carolina, Chapel Hill, North Carolina\nHits from high-throughput screening (HTS) of chemical libraries are often false positives due to their interference with the assay detection technology. In response to this problem, we generated the largest publicly available library of chemical liabilities and developed a free webtool to predict HTS artifacts, both of which are described herein. More specifically, we generated, curated, and integrated HTS datasets for thiol reactivity, redox activity, and luciferase (firefly and nano) activity. Using these curated datasets, we developed and validated several Quantitative Structure-Interference Relationship (QSIR) models to predict nuisance behavior. […] These models were employed for virtual profiling of the National Center for Advancing Translational Science's (NCATS) in-house library, and 256 compounds for each assay were selected for the experimental validation of nuisance behavior. The BA for these external predictions ranged from 58 to 78% for compounds within the applicability domains of the models. […] The models developed in this study, along with aggregation models previously developed by our group (SCAM Detective) were implemented in \"Liability Predictor,\" an online tool which may be used as part of chemical library design or for triaging HTS hits. Both the models and the curated datasets are publicly available at https://liability.mml.unc.edu/.\nSEQUENCE No. (e.g., 1, 2, 3, etc.); […] (e.g., Cells, Incubation, Reagent, etc.); VALUE; DESCRIPTION.\n1; Reagent; 3 uL; Luciferase substrate mixture.\n2; Compounds and control; 16 nL; Kalypsis pin tool (Wako USA) equipped with a 1536-well pin head.\n4; Reagent; 1 uL; Luciferase enzyme.\n6; Detection; Luminescence, ViewLux microplate reader.\nNOTES (numbers refer to Sequence numbers above)\n1. 3 uL of luciferase substrate mixture containing D-luciferin and ATP (final concentrations of 10 uM and 10 uM, respectively) in assay buffer (10 mM Mg-acetate, 0.01% Tween-20, 0.05% bovine serum albumin, 50 mM Tris acetate, pH 7.6) was dispensed into all wells of a 1536-well assay plate (solid-bottom white plate; Greiner Bio One, Monroe, NC).\n2. A Wako Pin-tool (Wako Automation, Richmond, VA) was used to transfer 16 nL of compounds (consisting of 7-plates in qHTS format, final concentration range 18.3 nM to 114 uM) or control PTC124 (final concentration range 1.22 nM to 40 uM).\n3. 15 min. incubation at room temperature protected from light.\n4. 1 uL of luciferase enzyme (final concentration 10 nM, Photinus pyralis luciferase) or buffer was dispensed for a final assay volume of 4 uL.\n5. Plates were centrifuged (121xg, 15 seconds) and incubated for 5 minutes.\n6. Samples were read for luminescence on a ViewLux CCD imager (PerkinElmer). Data were normalized to no-enzyme (0% activity) and no-inhibitor (DMSO; 100%) controls and the resulting percent inhibition data were fitted to a 4-parameter Hill equation using NCATS in-house software.", "values": [
      {"compound": "Cc1nc2c([nH]1)CCN(C(=O)c1ccc(NC(=O)c3ccccc3-c3ccccc3)cc1)c1ccccc1-2", "activity change, negative = inhibition": "4.45%"},
      {"compound": "CNC(=O)c1cc(Oc2ccc(NC(=O)Nc3ccc(Cl)c(C(F)(F)F)c3)c(F)c2)ccn1", "outcome": "inactive"},
      {"compound": "CCCCn1c(=O)n(Cc2ccccc2F)c(=O)c2[nH]c(Cc3ccc(NC(C)=O)cc3)nc21", "outcome": "inactive"},
      {"compound": "CN(C)CCOc1cc(-c2cn[nH]c2)ccc1NC(=O)C1COc2ccccc2O1", "note": "(stereo not given)", "outcome": "inactive"},
      {"compound": "CNC1CCC(N(Cc2cccc(-c3ccncc3)c2)C(=O)c2sc3ccccc3c2Cl)CC1", "note": "(stereo not given)", "outcome": "inactive"},
      {"compound": "O=c1[nH]nc(OCCCc2ccc(Cl)cc2)c(NCc2cccnc2)c1Br", "activity change, negative = inhibition": "3.58%"},
      {"compound": "CCN1C[C@H](C)n2c(c(O)c3c(=O)n(Cc4ccc(F)c(Cl)c4)nc(C(=O)NC)c32)C1=O", "Potency": "inactive"},
      {"compound": "Nc1[nH]nc2nnc(-c3c(-c4ccccc4)nn4ccccc34)cc12", "activity change, negative = inhibition": "3.77%"},
      {"compound": "COc1cc2nccc(Oc3ccc(NC(=O)Nc4cc(C)on4)c(Cl)c3)c2cc1OC", "outcome": "inactive"},
      {"compound": "CCNC(=O)c1noc(-c2cc(C(C)C)c(O)cc2O)c1-c1ccc(CN2CCOCC2)cc1", "activity change, negative = inhibition": "4.19%"},
      {"compound": "CN1CCc2c(n(Cc3ccc(C(=O)NO)cc3)c3ccccc23)C1", "activity change, negative = inhibition": "0.519%"},
      {"compound": "CN1CCN(c2cccc(Nc3nc4c(-c5ccc(S(C)(=O)=O)cc5)cccn4n3)c2)CC1", "activity change, negative = inhibition": "-4.18%"},
      {"compound": "Cc1ccc2c(c1)c1c(n2CCc2ccc(C)nc2)CCN(C)C1", "activity change, negative = inhibition": "-11.5%"},
      {"compound": "O=C(CC12CC3CC(CC(C3)C1)C2)Nc1cccc2nc(NCCNCCO)ccc12", "outcome": "inactive"},
      {"compound": "Fc1ccc(CNc2ncnc3ccc(F)cc23)cc1", "activity change, negative = inhibition": "3.64%"},
      {"compound": "CC(=O)Nc1cccc(-n2c(=O)n(C3CC3)c(=O)c3c(Nc4ccc(I)cc4F)n(C)c(=O)c(C)c32)c1", "outcome": "inactive"},
      {"compound": "Nc1ncnc2c1c(-c1cccc(OCc3ccccc3)c1)cn2C1CC(CN2CCC2)C1", "note": "(stereo not given)", "outcome": "inactive"},
      {"compound": "CN(C)CCCNC(=O)c1ccc(-c2cc(O)c3ncccc3c2)cc1", "outcome": "inactive"},
      {"compound": "COc1ccc(Cn2ccc3ccc(C(=O)NO)cc32)cc1", "outcome": "inactive"},
      {"compound": "COc1cc(Nc2nc3ccccc3nc2NS(=O)(=O)c2ccc(NC(=O)c3ccc(C)c(OC)c3)cc2)cc(OC)c1", "outcome": "inactive"},
      {"compound": "CCn1c(-c2nonc2N)nc2cncc(CNC3CCNCC3)c21", "activity change, negative = inhibition": "-6.32%"},
      {"compound": "N#CC1(c2cccc(C(=O)Nc3cc(Oc4ccc5nc(NC(=O)C6CC6)sc5n4)ccc3F)c2Cl)CC1", "outcome": "inactive"},
      {"compound": "Clc1ccc(C2(c3ccc(-c4cn[nH]c4)cc3)CCNCC2)cc1", "outcome": "inactive"},
      {"compound": "NS(=O)(=O)c1ccc(Nc2nc(OCC3CCCCC3)c3[nH]cnc3n2)cc1", "activity change, negative = inhibition": "-8.56%"},
      {"compound": "C[C@@H](N)c1ccc(C(=O)Nc2ccnc3[nH]ccc23)cc1", "outcome": "inactive"},
      {"compound": "Cc1ccccc1-n1c(Cn2nc(-c3cccc(O)c3)c3c(N)ncnc32)nc2cccc(C)c2c1=O", "outcome": "inactive"},
      {"compound": "C[C@H](c1ccc(F)cc1CCCC(=O)O)N(c1cc(F)ccc1F)S(=O)(=O)c1ccc(Cl)cc1", "outcome": "inactive"},
      {"compound": "COc1nccc(-c2c(-c3ccc(F)cc3)ncn2C2CCNCC2)n1", "outcome": "inactive"},
      {"compound": "O=C(CCCN1CCN(c2ccc(F)cc2)CC1)NC1c2ccccc2CSc2ccccc21", "note": "(stereo not given)", "activity change, negative = inhibition": "-1.62%"},
      {"compound": "CN1C(=O)C(Cc2c[nH]c3ccccc23)NC1=S", "note": "(stereo not given)", "activity change, negative = inhibition": "-12.4% [at 25.7 µM]"},
      {"compound": "O=C(O)CCNc1cc(N2CCc3ccccc3CC2)nc(-c2ccccn2)n1", "Potency": "inactive"},
      {"compound": "NC(=O)c1noc([C@H](CCCC2CCCCC2)CC(=O)NO)n1", "activity change, negative = inhibition": "4.98%"},
      {"compound": "CNC(=O)c1c(-c2ccc(F)cc2)oc2cc(N(CCO)S(C)(=O)=O)c(C3CC3)cc12", "activity change, negative = inhibition": "-3.75%"},
      {"compound": "CC[C@H](CC#N)OC(=O)N[C@@H](C)c1cccc(NC(=O)Nc2ccc(-c3cnco3)c(OC)c2)c1", "activity change, negative = inhibition": "-8.4%"},
      {"compound": "c1ccc(-c2oc3ncnc(NC[C@@H]4CCCO4)c3c2-c2ccccc2)cc1", "outcome": "inactive"},
      {"compound": "CC(C)(O)CC(=O)NCCn1ccc2ncnc(Nc3ccc(Oc4cccc(C(F)(F)F)c4)c(Cl)c3)c21", "activity change, negative = inhibition": "0.477%"},
      {"compound": "Nc1ccc(-c2ccc3ncc4ccc(=O)n(-c5cccc(C(F)(F)F)c5)c4c3c2)cn1", "outcome": "inactive"},
      {"compound": "O=C(Nc1cccc(C(F)(F)F)c1)Nc1cc(S(=O)(=O)NC2CC2)ccc1-c1ccsc1", "activity change, negative = inhibition": "-7.29%"},
      {"compound": "CCN1CCC(n2cc(CNc3cc(Cl)c4ncc(C#N)c(Nc5ccc(F)c(Cl)c5)c4c3)nn2)CC1", "outcome": "inactive"},
      {"compound": "Cc1ccccc1C(=O)c1ccc(Nc2ccc(Br)cc2N)cc1Cl", "activity change, negative = inhibition": "-5.83%"}
    ]}
  ]
}
